In all, about 16,000 compounds went through this assay and about 5,700 (36%) were called active. Another 24% or so got no clear call; they are omitted. The call rests on the fitted dose curve; in most records, active means well fitted curve in the direction sought with a large enough effect; inconclusive means small, poorly fitted or top-dose-only effect, or effect the other way; inactive means no such curve, though single readings can be large or run the other way. This is one part of the list.
Target: Cytochrome P450 1A2 (Homo sapiens) (UniProt P05177)
Experiment: Cytochrome panel assay with activity outcomes
Settings: recombinant CYP, pro-luciferin dealkylation, luminescence, p450-cyp1a2; series mostly up to 57.1 µM; activity, negative = inhibition: at the top concentration
On the % scale 0 is the no-effect control and ±100 the full control effect.

Chain of Cytochrome P450 1A2 (Homo sapiens) (P05177 whole entry, looked up): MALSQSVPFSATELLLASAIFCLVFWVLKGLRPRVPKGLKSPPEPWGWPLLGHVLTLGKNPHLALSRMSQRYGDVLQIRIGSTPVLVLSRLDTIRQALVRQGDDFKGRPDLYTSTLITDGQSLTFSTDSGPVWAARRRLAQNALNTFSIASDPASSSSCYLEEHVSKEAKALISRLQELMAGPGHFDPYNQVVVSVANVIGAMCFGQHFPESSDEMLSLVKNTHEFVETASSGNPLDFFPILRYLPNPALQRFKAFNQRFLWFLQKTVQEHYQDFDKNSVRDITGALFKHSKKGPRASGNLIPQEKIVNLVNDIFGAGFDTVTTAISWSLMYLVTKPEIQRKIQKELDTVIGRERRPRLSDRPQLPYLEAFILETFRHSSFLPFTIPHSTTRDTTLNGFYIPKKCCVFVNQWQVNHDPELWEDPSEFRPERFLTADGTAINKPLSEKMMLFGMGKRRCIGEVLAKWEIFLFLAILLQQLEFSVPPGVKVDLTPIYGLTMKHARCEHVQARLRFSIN

| Compound | activity, negative = inhibition | AC50 |
| --- | --- | --- |
| CCCNC1CCS(=O)(=O)C1 (stereo unspecified) | -7.33% (inactive) | – |
| Cc1ccc(C)n1N1C(=O)/C(=C\c2ccc(Cl)cc2)SC1=S | – | 1.58 µM (active) |
| COc1ccccc1CNc1ccnc(-c2ccc(C(=O)N(C)C)cc2)n1 | – | 12.6 µM (active) |
| CC(=O)NNC(=O)CCC(=O)Nc1ccccc1 | -3.3% (inactive) | – |
| O=C(O)C[n+]1ccccc1 | -7.86% [at 11.4 µM] (inactive) | – |
| Cc1ccc(-c2ncccc2OC(=O)C23CC4CC(CC(C4)C2)C3)cc1 | – | 14.1 µM (active) |
| COCCn1c(=O)c(-c2ccccc2)nc2cnc(N(C)C)nc21 | – | 3.16 µM (active) |
| CCCC(=O)Nc1nc(C(=O)OCC)cs1 | – | 15.8 µM (active) |
| COCC(=O)N1CCC2(CCCN(C(=O)Nc3cccc(C#N)c3)C2)CC1 | 0.755% (inactive) | – |
| CCOc1ccc(CCNC(=O)C2CCN(S(=O)(=O)CC)CC2)cc1OCC | -18.3% (inactive) | – |
| CN(C)CCCn1c2ccccc2c2cnccc21 | -20% [at 2.29 µM] (inactive) | – |
| [O-][N+]1(CC[N+]2([O-])CCCCC2)CCCCC1 | -3.29% [at 11.4 µM] (inactive) | – |
| Cc1ccc(Cl)cc1N1CCN(S(=O)(=O)c2ccc3c(c2)OCCO3)CC1 | -22.6% (inactive) | – |
| COCCCN1C(=O)C(=O)/C(=C(/O)c2ccc(OC(C)C)c(C)c2)C1c1ccncc1 (stereo unspecified) | 15.5% [at 11.4 µM] (inactive) | – |
| CCN(CC)CC[n+]1ccc2c(C)c3[nH]c4ccc(O)cc4c3c(C)c2c1 | – | 3.16 µM (active) |
| O=C(Nc1ccccc1)c1ccccc1CC[N+](=O)[O-] | – | 15.8 µM (active) |
| Cc1ccc(CS(=O)(=O)CCC(=O)NCCCN2CCCC2=O)cc1 | -15.9% (inactive) | – |
| C[N+](C)(C)c1ncnc2c1ncn2[C@@H]1CCCCO1 | 2.33% [at 2.29 µM] (inactive) | – |
| CCc1ccc(-c2csc(NC(=O)C3CCCO3)c2C(=O)OC(C)C)cc1 (stereo unspecified) | – | 7.08 µM (active) |
| CCC(C#CCN1CCCCC1)(CC)OCCC#N | -28.1% (inactive) | – |
| c1ccc(-c2ccc(N3CC[C@@]4(CCCNC4)C3)cc2)cc1 | – | 12.6 µM (active) |
| CC(=O)N/N=C/c1cc([N+](=O)[O-])ccc1OCCOc1ccccc1 | -7.66% (inactive) | – |
| CCNC(=S)N1CC(C)OC(C)C1 (stereo unspecified) | -21.6% (inactive) | – |
| Cc1ccccc1-c1ccc2ncnc(-n3ccnc3)c2c1 | – | 0.794 µM (active) |
| Cc1cnc(CNc2ccnc(-c3ccc(N(C)C)cc3)n2)cn1 | – | 2.51 µM (active) |
| C/C(C[n+]1ccccc1)=N\N=C(N)N | -9.68% [at 11.4 µM] (inactive) | – |

| Compound | activity, negative = inhibition | AC50 |
| --- | --- | --- |
| COc1ccc(NC(=O)CN2c3cccc4cccc(c34)S2(=O)=O)cc1 | – | 3.16 µM (active) |
| Clc1ccccc1CSc1nnc(/C=C/c2ccccc2)o1 | – | 1.26 µM (active) |
| Cc1ccccc1OCC(=O)N/N=C1\CCOc2c(C)cccc21 | -14% (inactive) | – |
| COc1cccc(Nc2ncc3nc(-c4ccccc4)c(=O)n(C)c3n2)c1 | – | 3.16 µM (active) |
| CCOC(=O)C(=CNCC(=O)O)C(=O)OCC | 12.3% (inactive) | – |
| CN(C)c1ccccc1CN1CCCN(Cc2ccccc2N(C)C)C1c1ccncc1 | 3.06% [at 11.4 µM] (inactive) | – |
| O=C(Nc1ncc(Cc2cccc(Cl)c2)s1)c1cccs1 | – | 1.58 µM (active) |
| Cc1ccc(NC(=O)CCC(=O)NNS(=O)(=O)c2ccccc2)c(C)c1 | -29.8% (inactive) | – |
| CCCn1nc2cc(C(=O)NCc3ccc(C)cc3)ccc2c1OC | – | 14.1 µM (active) |
| CC1=C(C(=O)O)N2C(=O)[C@@H](NC(=O)[C@@H](N)C3=CCC=CC3)[C@@H]2SC1 | -0.757% (inactive) | – |
| CCSC1=C(C#N)C2(CCCCC2)C(C#N)=C(N)N1 | – | 12.6 µM (active) |
| COc1cccc(Cn2c(=O)cnc3cncnc32)c1 | – | 15.8 µM (active) |
| CC(=O)[C@@H](C)CCO[C@@]1(C)OCC[C@@H]1C | -19.3% [at 11.4 µM] (inactive) | – |
| CCNC(=S)NNC(=O)c1cc(CC(C)C)nc2ccccc12 | -18.6% (inactive) | – |
| COc1cc(/C=N/Nc2snc(SC)c2C#N)cc(OC)c1OC | – | 4.47 µM (active) |
| CC(=O)O[C@]12CC[N@+]3(C)CCCC[C@@H]3[C-]1Nc1ccccc12 | -11% [at 11.4 µM] (inactive) | – |
| Cc1ccc(OCCOCCn2ccnc2)c(Br)c1 | – | 0.282 µM (active) |
| CC1CCC(=NNC(=O)Cc2ccccc2)CC1 (stereo unspecified) | -16.9% (inactive) | – |
| c1cnc(Nc2nc(-c3ccc4ccccc4c3)cs2)nc1 | – | 0.224 µM (active) |
| NC1CCN(c2cccc(Cl)n2)CC1 | – | 15.8 µM (active) |
| CCn1c(SCc2ccc(Cl)cc2Cl)nc2nc3c(cc2c1=O)CCCC3 | – | 3.55 µM (active) |
| N[C@@H](Cc1cnc[nH]1)C(=O)O | -7.04% (inactive) | – |
| CCOc1cccc2cc(C(N)=O)c(=NCc3ccccc3)oc12 | – | 2.24 µM (active) |
| C/C(=N\NC(=O)c1ccc(Br)cc1)c1ccccc1 | – | 1.41 µM (active) |
| Nc1c2c(nc3ccccc13)CCC[C@H]2O | – | 10 µM (active) |
| OC(CCN1CCCCC1)(c1ccccc1)c1ccccc1 | -0.0902% [at 25.6 µM] (inactive) | – |

| Compound | activity, negative = inhibition | AC50 |
| --- | --- | --- |
| CCOC(=O)C1CCCN(C(=O)CCn2nc(-c3ccccc3)ccc2=O)C1 (stereo unspecified) | -23.4% (inactive) | – |
| CCNc1ncc2ncc(=O)n(Cc3cccs3)c2n1 | – | 2 µM (active) |
| O=c1sc2ccccc2n1CCCOc1ccccc1 | – | 15.8 µM (active) |
| CCCCCCCCCCCC(=O)O[C@H](CC(=O)O)C[N+](C)(C)C | 3.19% (inactive) | – |
| Cc1ccc(C)c(/C(=N\N=C(N)N)C2CC2)c1 | 1.09% [at 2.29 µM] (inactive) | – |
| Cc1sc(NC(=O)c2ccco2)c(C(c2ccncc2)N2CCOCC2)c1C (stereo unspecified) | -16.7% (inactive) | – |
| S=C(NCc1ccco1)N1CCN(Cc2ccco2)CC1 | -25.8% (inactive) | – |
| O=C(c1cccc(F)c1)N1CCC[C@@]2(CCN(C(c3ccccc3)c3ccccc3)C2)C1 | -0.977% (inactive) | – |
| Cc1cc(=O)oc(C)c1C(=O)N1CCCCC1 | 2.37% (inactive) | – |
| CCCS(=O)(=O)N1CCCC(C(=O)NCCN(C)Cc2ccccc2)C1 (stereo unspecified) | -18.5% (inactive) | – |
| CCCc1nnc(NC(=O)c2cccs2)s1 | – | 0.631 µM (active) |
| O=C1Nc2cc(C(=O)N3CCOCC3)ccc2SC1N1CCOCC1 (stereo unspecified) | -4.43% (inactive) | – |
| Cc1nnc(-c2cnn(-c3ccccc3)c2N)n1Cc1ccc(F)cc1 | -27.2% (inactive) | – |
| Cc1cc(Cl)nc2ccc(Cc3ccc4nc(Cl)cc(C)c4c3)cc12 | -13.2% [at 2.29 µM] (inactive) | – |
| Cc1ccc(CCN2CC(C(=O)NC3CCCC3)CC2=O)cc1 (stereo unspecified) | -27.7% (inactive) | – |
| CS(=O)(=O)N1CCC[C@@]2(CCN(C(=O)Nc3cccc(F)c3)C2)C1 | -25.2% (inactive) | – |
| CCOc1ccc(C(=O)CCC(=O)O)cc1 | -8.88% (inactive) | – |
| O=C(O)CC1(C(=O)O)CCCCC1 | 5.1% [at 2.29 µM] (inactive) | – |
| c1ccc(-c2noc(-c3ccc4ccccc4c3)n2)cc1 | – | 3.16 µM (active) |
| CCOc1cc2c(C)cc(=O)oc2cc1Cl | – | 0.501 µM (active) |
| Cc1cccc(Nc2ccccc2C(=O)OCC(=O)N(C)C2CCS(=O)(=O)C2)c1C (stereo unspecified) | -12.7% (inactive) | – |
| COC(=O)N1CCC2(CCN(Cc3ccccc3OC)CC2)CC1 | 2.41% (inactive) | – |
| O=c1c2ccccc2nnn1CSc1nnc(COc2ccc(Cl)cc2)n1Cc1ccco1 | – | 3.16 µM (active) |
| CN1CCC(=C2c3ccccc3CCc3sccc32)CC1 | -6.82% [at 25.6 µM] (inactive) | – |
| C/C(CCC(=O)OC[C@@H]1O[C@H](C#Cc2ccccc2)C=C[C@@H]1Oc1ccc(C)cc1)=N/OC[C@@H](O)COCc1ccco1 | -4.08% [at 11.4 µM] (inactive) | – |
| COc1ccc(NC(=O)N2CC3(CCN(C(C)=O)CC3)C2)cc1 | -1.08% (inactive) | – |

| Compound | activity, negative = inhibition | AC50 |
| --- | --- | --- |
| COc1c2c(nc3ccccc13)O[C@H]([C@@](C)(O)CO)C2 | – | 12.6 µM (active) |
| Cc1c(O)c(=O)n(-c2ccccc2)n1C | -12.4% [at 25.6 µM] (inactive) | – |
| O=C1O/C(=C\Br)CC[C@@H]1c1cccc2ccccc12 | 1.77% (inactive) | – |
| COc1ccc(CNc2ncncc2-c2ccc3c(c2)OCO3)c(OC)c1 | – | 0.501 µM (active) |
| CC(=O)N[C@@H](CC(=O)O)C(=O)O | -4.66% [at 25.6 µM] (inactive) | – |
| O=[N+]([O-])c1cccnc1N1CCCCC1 | – | 5.01 µM (active) |
| CCC(C)NC(=O)NC(=O)N(C1CCCCC1)S(C)(=O)=O (stereo unspecified) | 6.61% (inactive) | – |
| O=C(Nc1ccccc1)c1cc([N+](=O)[O-])ccc1Cl | – | 0.631 µM (active) |
| CC(=O)Nc1ccc(C#Cc2ccc(NC(C)=O)cc2)cc1 | 2.37% (inactive) | – |
| COc1ccc(CNc2ncncc2-c2ccccc2CN(C)C)c(OC)c1 | – | 15.8 µM (active) |
| CN(C)c1ccc(-c2nccc(NCCN3CCOCC3)n2)cc1 | – | 1.26 µM (active) |
| CC(=O)Oc1cc(C(F)(F)F)ccc1C(=O)O | -7.55% [at 25.6 µM] (inactive) | – |
| O=C(CCNC(=O)Cn1ccc2ccccc2c1=O)NCCCN1CCN(c2ccc(F)cc2)CC1 | -11.6% (inactive) | – |
| Cc1cc(N2CCOCC2)ccc1/C=C1\SC(=O)N(C(C)C)C1=O | – | 14.1 µM (active) |
| C#CCCCCCCCCCCCCCCCC(=O)O | – | 6.31 µM (active) |
| C=CCSc1nn2c(=O)c3ccccc3nc2s1 | – | 1 µM (active) |
| COc1ccc(C(=O)NN)cc1COc1ccc(Br)cc1 | – | 0.2 µM (active) |
| C=CCn1c(SCC(=O)NC2CCCCC2)nnc1C1CCCCC1 | 1.5% (inactive) | – |
| CCC(=O)Nc1ccc(NC(=O)CSc2nnnn2-c2cccnc2)cc1C | -9.78% (inactive) | – |
| CCOC(=O)C1=C(C)NC(C)=C(C(=O)OCC)C1c1sccc1C | – | 5.01 µM (active) |
| O=C(Nc1ccc(N=Nc2ccccc2)cc1)c1ccc(Cl)cc1Cl | 11.4% (inactive) | – |
| Clc1ccc(Nc2ncn[nH]2)cc1 | – | 4.47 µM (active) |
| CCOC(=O)n1c(=O)n(Cc2c(Cl)cccc2Cl)c2ccccc21 | – | 14.1 µM (active) |

— PubChem BioAssay AID1851 (National Center for Advancing Translational Sciences (NCATS), 2009)
